# Laboratory results reported in PubChem BioAssay AID602313 (National Center for Advancing Translational Sciences (NCATS), 2012).
# Screen size: about 390,000 compounds; about 760 (0.19%) were called active. Inconclusive results (about 3%) are left out. Calls come from the whole dose curve; as a rule, active = well fitted inhibition curve with a large enough effect; inconclusive = small, poorly fitted or top-dose-only effect; inactive = flat fitted curve, though single readings scatter. Shown is part of a subset that was picked to be rich in actives.
# Test: qHTS for Inhibitors of Vif-A3F Interactions: qHTS; note: nearly all actives have a fitted effect of over 65% in size; for activity, negative = active: % of control where 0% means no effect
# Settings: HeLa A3F-eYFP + Vif (tagged APOBEC3F with the HIV-1 protein that degrades it), YFP fluorescence increase; series mostly up to 46.1 µM; activity, negative = active: at the top concentration
# Outline: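 Fluorescence increase (Ex 488/Em 500-530) after overnight compound treatment at 37 deg C flags inhibition of Vif-driven A3F-eYFP loss in stable HeLa A3F-eYFP/Vif cells seeded overnight beforehand.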
# Potency is the fitted concentration of half-maximal effect.
Structure (SMILES),"activity, negative = active",Potency
CCc1ccc(N2C(=O)CN(S(=O)(=O)CC)CC2(C)C(=O)NC2CCCCC2)cc1 (stereo not drawn),2.79% (inactive),
Cc1[nH]c2ccccc2c1C(c1ccccc1)c1cccs1 (stereo not drawn),1.42% (inactive),
CC(=O)c1ccc(NC(c2ccc(F)cc2)c2nnc(-c3ccccc3)o2)cc1 (stereo not drawn),-8.82% (inactive),
Cc1ccc(S(=O)(=O)N(CC(=O)Nc2ccc(Cl)cc2Cl)c2ccccc2C)cc1,-4.14% (inactive),
Cn1c(COc2ccccc2C(C)(C)C)nc2ccccc21,-7.42% (inactive),
Cc1nn2c(=O)cc(COC(=O)CNC(=O)c3ccc(F)cc3)nc2s1,-4.52% (inactive),
CSc1ccc(NC(=O)Cn2nnnc2-c2ccccc2F)cc1,0.093% (inactive),
CCOC(=O)c1cc2n(c1N)-c1ccccc1C2=O,,7.08 µM (active)
COc1ccc(-c2nc3sc(CCNC(=O)C(C)(C)C)c(C)n3n2)cc1,5.15% (inactive),
O=C(Cc1nc2ccccc2[nH]c1=O)c1ccc(Cl)cc1,,12.6 µM (active)
O=C1c2ccccc2S(=O)(=O)c2cc(N3CCN(c4ccccn4)CC3)ccc21,2.17% (inactive),
O=C(COc1ccccc1)NCc1ccc2c(c1)CCN2C(=O)c1ccc(F)cc1,-0.141% (inactive),
Cc1cc(C(=O)Nc2cccc(C(F)(F)F)c2)c2c(C)nn(-c3cccc(F)c3)c2n1,-9.16% (inactive),
CCOC(=O)c1cc(-c2ccccc2)n(-c2cccc(C(=O)Nc3cc(OC)cc(OC)c3)c2)c1C,-2.09% (inactive),
O=C(OC12CC3CC(CC(C3)C1)C2)c1ccc(NCc2cc(O)ccc2O)cc1,,22.4 µM (active)
Cc1cc(C)c(/C=C2\C(=O)Nc3ccccc32)[nH]1,,12.6 µM (active)
CCCCOc1ccc(C(=O)N2CC(=O)Nc3ccc(Br)cc3C2c2ccc(F)cc2)cc1 (stereo not drawn),-3.28% (inactive),
O=c1c2cccnc2n(Cc2cccc(F)c2)c(=O)n1Cc1ccccc1Cl,4.14% (inactive),
Cc1nn(CC(=O)N2CCN(c3cccc(C(F)(F)F)c3)CC2)c(=O)c2cc3sccc3n12,5.84% (inactive),
Cc1ccccc1NC(=O)COc1cccc2c1CCNC2=O,-9.72% (inactive),
CCOC(=O)c1nnn(CC(=O)Nc2cccc(F)c2)c1C(=O)OCC,3.56% (inactive),
CCc1cnc2c(c1SCC(=O)c1ccccc1)c(=O)n(C)c(=O)n2C,4.8% (inactive),
COc1ccc(NC(=O)CSc2nccn2Cc2ccc3c(c2)OCO3)cc1,0.0796% (inactive),

Structure (SMILES),"activity, negative = active",Potency
CCCN(CCC)CCCNC(=O)Cn1ncc2c3ccccc3n(Cc3ccccc3)c2c1=O,-14.4% (inactive),
CC(=O)c1cccc(NC(=O)C2CCCN(S(=O)(=O)c3cccc4nonc34)C2)c1 (stereo not drawn),,31.6 µM (active)
O=C(COc1ccc(Cl)cc1)Nc1ccccc1OCc1cc(=O)n2ccccc2n1,0.587% (inactive),
COc1ccc(Nc2ncc(C(=O)Nc3cc(C)ccc3OC)c3ccccc23)cc1,-10.3% (inactive),
Cc1ccc(C(=O)C(=S)N2CCOCC2)cc1,-8.6% (inactive),
O=c1cc(COc2cccc(C(F)(F)F)c2)nc2sc3c(n12)CCCC3,-7.96% (inactive),
O=C(NC1CC(=O)N(c2ccccc2)C1)c1ccco1 (stereo not drawn),0.19% (inactive),
N#Cc1nc(/C=C/c2ccc(F)cc2)oc1NCc1ccc(F)cc1,3.52% (inactive),
Fc1ccc(CN2CCc3nc(Nc4ccccc4)ncc3C2)cc1F,5.34% (inactive),
Cc1oc2ncnc(N3CCCCC3)c2c1C(=O)N1CCN(c2cccc(Cl)c2)CC1,1.49% (inactive),
COc1ccc(C)cc1N(CC(=O)N1CCC(C)CC1)S(=O)(=O)c1ccc(C)cc1,-3.25% (inactive),
Cc1ccc(NC(=O)c2nc(S(=O)(=O)Cc3cccc(C)c3)ncc2Cl)cc1,-12.2% (inactive),
Cc1ccccc1Cn1nc(C)c(NC(=O)c2cc(-c3ccc(F)cc3)on2)c1C,-13.4% (inactive),
CCc1nc(Nc2ccc3nccnc3c2)c2oc3ccccc3c2n1,,22.4 µM (active)
COc1ccc(C2CC(c3cccs3)=Nc3ccccc3S2)cc1OC (stereo not drawn),-5.58% (inactive),
Cc1ccc(COC(=O)CN2C(=O)NC3(CCCC3)C2=O)cc1,-16.5% (inactive),
O=C(N/C(=C/c1ccc(Cl)cc1)C(=O)N1CCCCC1)c1ccco1,2.2% (inactive),
Cn1c(=O)c2c(SCC(=O)NCC3CCCO3)nc(-c3ccccc3F)nc2n(C)c1=O (stereo not drawn),-5.96% (inactive),
N#CCSc1ccccc1NC(=O)CN1C(=O)NC(CCc2ccccc2)C1=O (stereo not drawn),,25.1 µM (active)
Cc1ccc(-c2cc(C(=O)Oc3ccccc3Cl)no2)cc1C,-1.13% (inactive),
COc1cccc(CNC(=O)c2cc(=O)[nH]c3ccc(S(=O)(=O)N4CCCCC4)cc23)c1,1.76% (inactive),
COc1ccc(-n2c(=O)c3sc4ccccc4c3n(CC(=O)Nc3cccc(C)c3)c2=O)cc1,-15.1% (inactive),
CCOC(=O)c1cc(-c2ccccc2)n(CCC(=O)Nc2ccccc2CC)c1C,1.54% (inactive),

Structure (SMILES),"activity, negative = active",Potency
Cc1cn(C)c(CC(=O)NCc2ccc(Cl)cc2)c1C(=O)O,2.04% (inactive),
COc1ccc(CNC(=O)c2cc3cccc(OC)c3oc2=O)cc1,0.834% (inactive),
S=c1[nH]c2ccccc2c2ccccc12,0.31% (inactive),
CCOC(=O)CCCNC(=O)CN1C(=O)NC(CCc2ccccc2)C1=O (stereo not drawn),-1.81% (inactive),
Cc1cc(C)c2oc(-c3cccc(NC(=O)c4cccc(F)c4)c3C)nc2c1,1.45% (inactive),
CCOc1cc(C(=O)NCCc2csc3nc(-c4ccc(C)cc4)nn23)cc(OCC)c1OCC,5.51% (inactive),
CCN1CCN(CCCNC(=O)c2cnn(-c3ccc(C)cc3C)c2C2CCN(C(=O)OC(C)(C)C)CC2)CC1,1.14% (inactive),
C[C@@H](Nc1nc(-c2ccccc2)nc2c1oc1ccccc12)C(=O)O,-10.7% (inactive),
COc1cc(NS(=O)(=O)c2cccs2)cc(OC)c1,-5.81% (inactive),
CCOC(=O)c1c(N)n(-c2cccc(C)c2C)c2nc3ccccc3nc12,3.14% (inactive),
CCCn1c(NCc2ccccc2F)nc2ccccc21,-0.341% (inactive),
Cc1cc(NC(=O)CN2C(=O)NC(CCc3ccccc3)C2=O)no1 (stereo not drawn),-0.801% (inactive),
CC(=O)c1cccc(NC(=O)C2CCCN2S(=O)(=O)c2cccc3nsnc23)c1 (stereo not drawn),0.838% (inactive),
COc1ccccc1NC(=O)CN1C(=O)c2ccccc2Sc2ccc(C(=O)N3CCCC3)cc21,-7.22% (inactive),
O=C1C(Cl)=C(Oc2ccccc2)C(=O)c2ccccc21,,10 µM (active)
CCOc1ccccc1NC(=O)Cn1nnc(C(=O)Nc2ccc(C)c(C)c2)c1N,-8.19% (inactive),
Cc1ccc(CSCC(=O)N(C)CC(=O)Nc2cccc(F)c2)cc1,7.18% (inactive),
O=C1CCCc2cc(S(=O)(=O)N3CCCC(C(=O)NCc4ccccc4)C3)ccc2N1 (stereo not drawn),-3.24% (inactive),
CCCCOc1ccc(NC(=O)c2cc3c(n(-c4ccc(Cl)cc4)c2=O)CCCC3=O)cc1,-0.38% (inactive),
CC(OC(=O)CN1C(=O)C2CCCCC2C1=O)C(=O)Nc1ncc(Cl)cc1Cl (stereo not drawn),-3.06% (inactive),
CCOC(=O)C(Cc1ccccc1)NC(=O)CCc1c(C)nc2c(c(C)nn2-c2ccc(C)c(C)c2)c1C (stereo not drawn),-9.62% (inactive),
COc1ccc(-c2noc(CSc3nc(C)cc(=O)[nH]3)n2)cc1OC,0.209% (inactive),
